Activity calls are given as the source filed them. The call rests on the fitted dose curve; in most records, active means well fitted curve in the direction sought with a large enough effect in the repeat runs; inconclusive means weak or mixed curves; inactive means flat fitted curve, though single readings scatter.

This assay can be described thus: qHTS assay to test for compound auto fluorescence at 460 nm (blue) in HepG2 cells (AID 720687). The conditions noted are these: autofluorescence 405/460 nm, 1 h; series mostly up to 91.3 µM. The source says:
U.S. Tox21 Program National Center for Advancing Translational Sciences [NCATS] NIH Chemical Genomics Center [NCGC] U.S. Environmental Protection Agency [EPA] National Institutes of Environmental Health Sciences [NIEHS] National Toxicology Program [NTP] U.S. Food and Drug Administration [FDA] Tox21 Assay Overview: Compound auto fluorescence often interferes with screening of the compound library against various biological targets and signaling pathways. Some of these compounds may have fluorophoric properties. Such properties may interfere with the assay outputs resulting in false positives and/or negatives. To decrease such complications and ensure the compound activities are relevant in terms of biological response, the Tox21 10K compound library was screened for auto fluorescence. From the fluorophores used as reporter signals in our screening assays, the auto fluorescence equivalencies of compounds against three fluorophores have been evaluated: Triamterene, Fluorescein and Rose Bengal sodium for blue, green and red fluorescence, respectively. The fluorescence intensities were measured using Excitation/Emission wavelengths at 405/460nm, 485/535nm and 540/590nm for blue, green and red labels, respectively. This assay includes the blue fluorescence data.
Tox21 Assay Protocol Summary: 2,000 HepG2 cells in 5 uL of culture medium (MEM containing 10% FBS) per well were dispensed into black wall/clear bottom 1536-well plates using a Multidrop Combi Dispenser (ThermoFisher Scientific, Waltham, MA). The assay plates were incubated overnight at 37 C to allow cell attachment to the well bottom, followed by the transfer of 23 nL compound or DMSO vehicle by a pintool work station (Kalypsys , San Diego, CA). After the assay plates were incubated for 1 hr at 37 C and 5% CO2, fluorescence intensities in the assay plates were measured by an Envision (PerkinElmer, Shelton, CT) plate reader using three labels for measuring blue, green and red fluorescence at […] 460, 535 and 590 nm respectively.
Regarding `CCCCCCCCC/C=C/CC1CC(=O)OC1=O` (stereo not given), the outcome was inactive. Consider `O=C(O)[C@H](O)[C@@H](O)[C@H](O)[C@H](O)CO`, for which the outcome was inactive.

In the case of `O=C(O)c1ccc2c(c1)C(=O)OC2=O`, the molecule was classed as inactive. As to `COc1ccc2cc([C@H](C)C(=O)O)ccc2c1`, the outcome was inactive. Next, `c1ccc(OCCOc2ccccc2)cc1`: “inactive”; `Cc1ccc(N(C)C)cc1`: “inactive”.

As for `O=[N+]([O-])c1ccc(/C=C/c2ccc([N+](=O)[O-])cc2S(=O)(=O)O)c(S(=O)(=O)O)c1`, the molecule was called inactive.

Consider `CCCCCC(N)=O`, for which the result was inactive. Take `O=C(OCCOCCOC(=O)c1ccccc1)c1ccccc1`: the molecule was called inactive. In the case of `Cc1cc(C)c(C)cc1C`, the molecule was called inactive.

As to `Cc1cccc(O)c1`, the molecule was called inactive. The entry for `CCOC(=O)NNc1nncc2ccccc12` is “inactive”; for `CCCCCCCCCC` it is “inactive”. As for `CC(=O)OCC(=O)[C@@]12N=C(C)O[C@@H]1C[C@H]1[C@@H]3CCC4=CC(=O)C=C[C@]4(C)[C@H]3[C@@H](O)C[C@@]12C`, the molecule was called inactive. The entry for `CCCCCOC(C)=O` is “inactive”; for `O=C(O)c1cc(=O)c2c(OCC(O)COc3cccc4oc(C(=O)O)cc(=O)c34)cccc2o1` it is “inactive”. Next, `CCCCN(CCCC)CCCC`: “inactive”; `O=C(Oc1ccccc1)c1ccccc1`: “inactive”.

In the case of `CN(C)CCC(c1ccccc1)c1ccccn1` (stereo not given), the molecule was called inactive. The entry for `c1c[nH]cn1` is “inactive”; for `COc1ccc(Cl)cc1C(=O)NCCc1ccc(S(=O)(=O)NC(=O)NC2CCCCC2)cc1` it is “inactive”. As to `CCC(O)OCCCOC` (stereo not given), the outcome was inactive. In the case of `C[C@H]1C[C@H]2[C@@H]3CCC4=CC(=O)C=C[C@]4(C)[C@@]3(F)[C@@H](O)C[C@]2(C)[C@@]1(O)C(=O)CO`, the call was inactive. On to `C=C(C)C(=O)Nc1ccc(Cl)c(Cl)c1`, for which the call was inactive. `CCCCCCOCCO`: the outcome was inactive. As to `Oc1cccc2ccccc12`, the molecule was called inactive. For `COc1ccc(Nc2ccccc2)c(C)c1`, the result was inactive.

Consider `Cc1cnc(C(=O)NCCc2ccc(S(=O)(=O)NC(=O)NC3CCCCC3)cc2)cn1`, for which the molecule was classed as inactive. `CCCCC(CC)COC(=O)CS` (stereo not given): the result was inactive. The entry for `CC[C@H](C)C(=O)O[C@H]1C[C@@H](C)C=C2C=C[C@H](C)[C@H](CC[C@@H]3C[C@@H](O)CC(=O)O3)[C@H]21` is “inactive”; for `C[C@H]1C[C@@H]2[C@H]([C@@H](O)C[C@@]3(C)[C@H]2CC[C@]3(O)C(=O)CO)[C@@]2(C)C=CC(=O)C=C12` it is “inactive”.

On to `CC(C)(C)[C@@H](O)[C@@H](Cc1ccc(Cl)cc1)n1cncn1`, for which the outcome was inactive. The entry for `O=C(O)CCCCCCCCCCC(=O)O` is “inactive”; for `O=C(O)CC(C(=O)O)C(CC(=O)O)C(=O)O` (stereo not given) it is “inactive”. For `Cc1occc(=O)c1O`, the outcome was inactive. With `O=C1CCC(N2C(=O)c3ccccc3C2=O)C(=O)N1` (stereo not given), the molecule was classed as inactive.

In the case of `CC(=O)c1ccccc1`, the result was inactive. The entry for `C#C[C@]1(O)CC[C@H]2[C@@H]3CCC4=CC(=O)CC[C@@H]4[C@H]3CC[C@@]21C` is “inactive”; for `O=c1[nH]nnc2ccccc12` it is “inactive”; for `O=c1[nH]c(=O)n([C@H]2C[C@H](O)[C@@H](CO)O2)cc1Br` it is “inactive”.
